Source: PubChem BioAssay (several laboratories)
Hits are enriched below; roughly 2.2% of the tested compounds scored in any of these assays.
Ba/F3 V617F tox: lowers viability of Ba/F3 cells expressing EpoR and JAK2V617F | AID 1446 | inhibition, % at 5.6 µM | 1.1% of 220,000 active | ATP luminescence;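 active = inhibition above the campaign mean plus 3 SD over all tested compounds, cut at about 24% in these data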;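 also: cytokine-independent growth of Ba/F3 cells driven by EpoR plus mutant JAK2; 0% = DMSO-treated cells and 100% = JAK inhibitor I control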
KLF5 inhibitor: suppresses KLF5 promoter-driven expression; DLD-1 KLF5 promoter-luciferase reporter, luminescence; inhibition, % at 5 µM; 0.23% of 290,000 active;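 active = inhibition above a per-plate limit of that plate's mean compound inhibition plus 3 SD, cut at about 60% in these data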;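 also: 0% = DMSO wells and 100% = LY294002 at 200 µM; higher means less KLF5 promoter-driven luciferase light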
aSyn UTR inh: 5' untranslated region of α-synuclein, MLPCN primary screen. alpha-synuclein 5'UTR reporter, inhibitor activity. inhibition, % (tested at 7.5 µM). 0.82% of 300,000 active. AID 1813; in the data active = inhibition above about 60%;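 also: H4 neuroglioblastoma cells stably carrying SNCA 5'UTR luciferase fusion; 0% = DMSO wells and 100% = positive control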
APP transl inh: APP translation inhibition | SH-SY5Y APP 5'UTR-luciferase reporter, luminescence | inhibition, % at 2 µM | 0.82% of 190,000 active;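 active = inhibition above a set limit, derived from the sample mean plus 3 SD, cut at about 45% in these data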
IEC-6 cytotox: kills IEC-6 intestinal cells in KLF5 counter-screen. IEC-6 cytotoxicity, luminescence viability. inhibition, % at 5 µM. 0.78% of 290,000 active;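 also: 0% = plate median of test compound wells and 100% = cytotoxic reference compound wells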
BaF3 tox: parental Ba/F3 viability inhibition as JAK2V617F counter-screen. AID 1486. CellTiter-Glo ATP luminescence. inhibition, % at 5.6 µM. 1.1% of 220,000 active;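 active = inhibition above a per-campaign cutoff, the mean inhibition of all tested compounds plus 3 SD, cut at about 27% in these data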;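 also: 0% = DMSO wells and 100% = JAK Inhibitor I control wells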
IEC-6 tox confirm: confirmation of cytotoxic compounds in rat IEC-6 intestinal epithelial cells. IEC-6 rat intestinal epithelial viability, luminescence. 63% of 1,900 active. shares compounds with IEC-6 cytotox. inhibition, % at 5 µM;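 also: 0% = vehicle and 100% = reference cytotoxic drug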
* hit, by the source's call; nt = no result given. Rule as the data show it, unless noted: active = inhibition above about 22%; inactive = the rest.

SMILES	Ba/F3 V617F tox	KLF5 inhibitor	aSyn UTR inh	APP transl inh	IEC-6 cytotox	BaF3 tox	IEC-6 tox confirm
Cc1ccc(CNC(=O)C2CCCN2C(=O)Nc2ccc(F)cc2)cc1 (stereo unspecified)	nt	-35	-10	nt	3	nt	nt
COc1cc(C(=O)Nc2ccc3ccccc3c2)cc(OC)c1OC	nt	43	88*	nt	78*	nt	59*
O=c1c2ccccc2[nH]c(=S)n1CCCN1CCN(c2ccccc2)CC1	nt	2	-7	nt	34*	nt	18
CC(=O)c1c(C)cc(C)c(CSc2nc(C)cc(=O)[nH]2)c1C	7	-19	3	-38	30*	3	20
Cc1cc(C[n+]2ncsc2N)c2ncccc2c1	-1	-1	-15	nt	0	-5	nt
COc1ccc(S(=O)(=O)NCc2ccccn2)cc1NC(=O)c1ccccc1	nt	47	-62	nt	45*	nt	45*
Cc1cccc(Nc2ccc([N+](=O)[O-])cn2)c1	nt	-114	-87	nt	3	nt	nt
O=C(Nc1nc2ccc(F)cc2s1)C1CCN(S(=O)(=O)c2cc([N+](=O)[O-])ccc2Cl)CC1	11	-58	-197	-8	-7	5	nt
CC(NC(=O)/C(C#N)=C/c1ccc([N+](=O)[O-])o1)c1ccccc1 (stereo unspecified)	nt	3	-54	nt	48*	nt	16
COc1cc(/C=N/NC(=O)CC#N)cc(Br)c1O	-4	9	-4	-6	37*	0	-6
O=C(Nc1ccc(Oc2ccccc2)nc1)C1CCCCN1Cc1ccco1 (stereo unspecified)	nt	50	-49	nt	60*	nt	39*
COC(=O)c1ccc2c(c1)C(=O)/C(=C/c1ccc(O)cc1)O2	2	-3	-118	-8	3	5	nt
Brc1ccc2c(c1)CN1CCCC1=N2	nt	-7	23	nt	34*	nt	12
Cc1cccc2c1N(CCOc1ccccc1Cl)C(=O)C2=O	19	-8	19	8	50*	11	21
CCN(CC)CCCNC1=C(Cl)C(=O)c2ccccc2C1=O	5	-3	76*	6	88*	-1	77*
CCOc1ccc(OCCC(=O)OCC(=O)NNC(=O)c2ccccc2)cc1	nt	nt	2	nt	nt	nt	nt
C=CCN1C(=O)C(O)(CC(=O)c2ccco2)c2cc(Br)ccc21 (stereo unspecified)	0	-3	-15	-10	87*	-1	23*
Cc1ccc(CSCC(=O)Nc2ccccc2C(=O)O)cc1	nt	-101	-94	nt	29*	nt	25*
Cc1ccn2c(C(=O)CSc3ccccc3)c(C)nc2c1	0	-27	-65	4	23*	-2	22
CCN(CC)CCCNc1oc(/C=C/c2ccccc2)nc1C#N	-4	-29	-64	nt	3	3	nt
Cc1ccc(-c2nc(C(Cl)Cl)c3ccccc3n2)cc1	8	16	93*	nt	87*	4	99*
Cc1nn(CC(=O)N2CCN(c3ccccc3)CC2)c(=O)c2cccn12	nt	12	-4	nt	-4	nt	nt
COc1cccc(C(=O)Oc2ccc(/C=N/Nc3ccc(C(=O)O)cc3)cc2OC)c1	nt	-58	-56	nt	2	nt	nt
Cc1ccccc1-c1nc(CS(=O)(=O)CC(=O)NCCCN2CCN(C)CC2)c(C)o1	nt	-9	-20	nt	-5	nt	nt
COCCCN1CN(S(=O)(=O)c2cccs2)c2nc3ccccc3nc21	0	-18	0	nt	1	1	nt
CCCN(CCC)c1nc(-c2ccccn2)nc2ccccc12	nt	34	-45	nt	93*	nt	33*
Cc1ccn2c(Nc3ccccc3C)c(-c3ccccn3)nc2c1	-2	-9	45	28	-1	0	nt
C=CCN=c1scc(-c2ccc3c(c2)NC(=O)CO3)n1/N=C(\C)c1ccccn1	100*	57	nt	52*	41*	91*	31*
COC(=O)CN(C#N)c1nc(OC)nc(N(C)C)n1	-2	-18	-4	-3	-4	5	nt
